About 79,000 compounds went through this panel and 15% of them were active in at least one assay; those are over-represented in the sample as a whole. Activity calls are given as the source filed them. Cut-off read from the data, not from the text of the source: active = growth inhibition above about 70%; inactive = the rest.
What was measured:
[1] = NCI Yeast Anticancer Drug Screen. Data for the rad50 strain (AID 155);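 note: 0% = growth of vehicle-only cultures of the same strain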; conditions: S. cerevisiae rad50 strain growth inhibition, hits give high values
Summary of the method: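 Relative growth inhibition (compound vs vehicle) was measured in yeast with a defined repair-gene alteration.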

[2] = NCI Yeast Anticancer Drug Screen. Data for the mec2-1 strain (AID 157); conditions: S. cerevisiae mec2-1 strain, hits give high values
Summary of the method: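 Growth inhibition is read against vehicle-treated controls after compound exposure of the mec2-1 yeast strain, which is defective in DNA damage repair or cell cycle control.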

[3] = NCI Yeast Anticancer Drug Screen. Data for the sgs1 mgt1 strain (AID 161);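 note: 0% = growth of cultures given vehicle only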; conditions: S. cerevisiae sgs1 mgt1 strain, hits give high values
Summary of the method: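 This yeast growth screen uses a strain with defined DNA-repair lesions; compound-treated growth is compared with vehicle-treated growth.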

[4] = NCI Yeast Anticancer Drug Screen. Data for the cln2 rad14 strain (AID 165);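 note: 0% = growth equal to vehicle treated cultures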; conditions: S. cerevisiae cln2 rad14 strain, hits give high values
Summary of the method: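 Growth inhibition, relative to vehicle-treated controls, is the read-out. The test organism is a yeast strain with defined genetic alterations, cln2 rad14.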

[5] = NCI Yeast Anticancer Drug Screen. Data for the bub3 strain (AID 167); conditions: S. cerevisiae bub3 mutant strain, hits give high values
Summary of the method: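 Screening used yeast with an engineered genetic alteration affecting cell cycle control. Compound-exposed cultures were compared with vehicle cultures, and reduced growth was taken as inhibition.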

[6] = NCI Yeast Anticancer Drug Screen. Data for the mlh1 rad18 strain (AID 175); conditions: S. cerevisiae mlh1 rad18 strain growth inhibition, hits give high values
Summary of the method: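 Cells of a genetically altered yeast strain, deficient in DNA damage repair, were treated with compound. Their growth was then compared with that of vehicle-treated cultures to give inhibition.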

[7] = at 5.0 µM (retest, dose inferred, filed as 0.5)
[8] = at 50.0 µM (retest, dose inferred, filed as 5.0)

Measured: growth inhibition

CC1C(O)Oc2cc3c(cc2C1c1ccccc1O)OCO3 (stereo not given)
inactive: [1]; [7] -10% | [1]; at 50.0 µM 61.8% | [2]; [7] -41% | [2]; at 50.0 µM 32.1% | [3]; [7] -33% | [3]; [8] 40% | [3]; at 50.0 µM 56.5% | [4]; [7] 20% | [4]; at 50.0 µM 69.7% | [5]; [7] 25% | [5]; at 50.0 µM 38.6% | [6]; [7] -13% | [6]; at 50.0 µM 54.5%
active: [1]; [8] 77% | [2]; [8] 84% | [4]; [8] 87% | [5]; [8] 84% | [6]; [8] 90%

CC(=O)Oc1cccc2c(OC(C)=O)cccc12
active: [1]; [8] 87% | [2]; [8] 91% | [3]; at 50.0 µM 70.8% | [5]; [8] 92% | [6]; [8] 89%
inactive: [1]; [7] -8% | [1]; at 50.0 µM 69.2% | [2]; [7] -19% | [2]; at 50.0 µM 39.8% | [3]; [7] -9% | [3]; [8] 53% | [4]; [7] -8% | [4]; [8] 34% | [4]; at 50.0 µM 26.9% | [5]; [7] -32% | [5]; at 50.0 µM 58.2% | [6]; [7] -6% | [6]; at 50.0 µM 65.6%

O=S(=O)(c1cc(Cl)ccc1Cl)N1CCc2ccccc2C1
inactive: [1]; [7] 14% | [1]; [8] 3% | [1]; at 50.0 µM 16.1% | [2]; [7] -28% | [2]; [8] -13% | [2]; at 50.0 µM -25.6% | [3]; [7] -1% | [3]; [8] 12% | [3]; at 50.0 µM 25.6% | [4]; [7] -1% | [4]; [8] 15% | [4]; at 50.0 µM -11.4% | [5]; [7] 18% | [5]; [8] 12% | [5]; at 50.0 µM 5% | [6]; [7] -17% | [6]; [8] -31% | [6]; at 50.0 µM -9.85%

O=C(O)/C(=C/c1ccccc1)c1ccc2ccccc2c1Br
active: [1]; [8] 99% | [1]; at 50.0 µM 99.6% | [2]; [8] 100% | [2]; at 50.0 µM 99.7% | [3]; [8] 100% | [3]; at 50.0 µM 99.7% | [4]; [8] 99% | [4]; at 50.0 µM 99.2% | [5]; [8] 99% | [5]; at 50.0 µM 99.7% | [6]; [8] 99% | [6]; at 50.0 µM 99.7%
inactive: [1]; [7] 11% | [2]; [7] 1% | [3]; [7] 7% | [4]; [7] -18% | [5]; [7] -10% | [6]; [7] 33%

COc1ccc(/C=C2/C(=O)ON=C2C)cc1OC
active: [1]; at 50.0 µM 93.3% | [2]; at 50.0 µM 85.5% | [3]; at 50.0 µM 89.1% | [5]; at 50.0 µM 94.6% | [6]; at 50.0 µM 79.2%
inactive: [1]; [7] -15% | [1]; [8] 35% | [2]; [7] -14% | [2]; [8] 48% | [3]; [7] -14% | [3]; [8] 48% | [4]; [7] -12% | [4]; [8] 17% | [4]; at 50.0 µM 42.7% | [5]; [7] -3% | [5]; [8] 55% | [6]; [7] -9% | [6]; [8] 61%

c1ccc2c3[nH]c(c2c1)=Nc1ccc(cc1)-c1nc2ccc(cc2o1)N=c1[nH]c(c2ccccc12)=Nc1ccc2nc(oc2c1)-c1ccc(cc1)N=3
active: [1]; [8] 94% | [1]; at 50.0 µM 78.2% | [2]; [8] 93% | [2]; at 50.0 µM 84.8% | [3]; [8] 94% | [3]; at 50.0 µM 82.7% | [4]; [8] 81% | [4]; at 50.0 µM 84% | [5]; [8] 95% | [5]; at 50.0 µM 77% | [6]; [8] 93% | [6]; at 50.0 µM 88.6%
inactive: [1]; [7] 28% | [2]; [7] 18% | [3]; [7] 30% | [4]; [7] 17% | [5]; [7] 31% | [6]; [7] 50%

O=C1C=CC(=Nc2cccc3c2-c2ccccc2C3)O1
active: [1]; [7] 98% | [1]; [8] 99% | [1]; at 50.0 µM 99.6% | [2]; [7] 99% | [2]; [8] 99% | [2]; at 50.0 µM 99.6% | [3]; [7] 99% | [3]; [8] 99% | [3]; at 50.0 µM 99.7% | [4]; [7] 88% | [4]; [8] 99% | [4]; at 50.0 µM 99.4% | [5]; [7] 99% | [5]; [8] 99% | [5]; at 50.0 µM 99.7% | [6]; [7] 99% | [6]; [8] 99% | [6]; at 50.0 µM 85.6%

Cc1ccc(C(CN)(CCBr)c2ccc(C)cc2)cc1
inactive: [1]; [7] 63% | [2]; [7] 50% | [3]; [7] 59% | [4]; [7] 19% | [5]; [7] 36%
active: [1]; [8] 99% | [1]; at 50.0 µM 99.5% | [2]; [8] 98% | [2]; at 50.0 µM 99.5% | [3]; [8] 99% | [3]; at 50.0 µM 99.7% | [4]; [8] 90% | [4]; at 50.0 µM 99.4% | [5]; [8] 91% | [5]; at 50.0 µM 99% | [6]; [7] 92% | [6]; [8] 98% | [6]; at 50.0 µM 99.5%

CCCCCCCCCCCCCCCCP(=O)([O-])OCC[N+](C)(C)C
active: [1]; [8] 99% | [1]; at 50.0 µM 80.8% | [2]; [8] 99% | [2]; at 50.0 µM 87.3% | [3]; [8] 99% | [3]; at 50.0 µM 89.2% | [4]; [8] 99% | [4]; at 50.0 µM 89.5% | [5]; [8] 98% | [5]; at 50.0 µM 88.5% | [6]; [8] 98% | [6]; at 50.0 µM 91.5%
inactive: [1]; [7] -34% | [2]; [7] -32% | [3]; [7] 0% | [4]; [7] -27% | [5]; [7] -32% | [6]; [7] -26%

COc1ccccc1C(c1cc2c(cc1O)OCO2)N1CCOCC1 (stereo not given)
inactive: [1]; [7] -15% | [2]; [7] -20% | [3]; [7] -8% | [4]; [7] -12% | [4]; [8] 51% | [5]; [7] 15% | [5]; at 50.0 µM 31.9% | [6]; [7] 6% | [6]; at 50.0 µM 42.4%
active: [1]; [8] 97% | [1]; at 50.0 µM 99% | [2]; [8] 98% | [2]; at 50.0 µM 98.6% | [3]; [8] 98% | [3]; at 50.0 µM 85.3% | [4]; at 50.0 µM 77.4% | [5]; [8] 99% | [6]; [8] 98%

— PubChem BioAssay (NCI)
